Source: PubChem BioAssay (EPA / NIEHS)
Results filed as inconclusive are left out. Active and inactive are the calls of the source. How the source made its calls, unless noted: active means hit-call score of the fitted dose curve at least 0.9, where 1 is the maximum; inactive means score below 0.9.

Assays:
[1] = ATG_CRE_CIS: Attagene CIS-FACTORIAL HepG2 Assay for human cAMP Responsive Element (CRE) binding protein 3 (AID 2282926); conditions: HepG2 CRE cis-reporter, Attagene multiplexed mRNA; actives raise or lower the signal
In short: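 Endogenous CRE-binding activity in HepG2 is reported through a cis-regulated transfected reporter. Following a day of exposure, mRNA levels are determined by reverse transcription PCR and fluorescent fragment analysis; fits run in both directions versus DMSO.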

[2] = biological target: Aryl hydrocarbon receptor (Homo sapiens) (UniProt P35869); assay: ATG_Ahr_CIS: Attagene CIS-FACTORIAL HepG2 Assay for human Aryl Hydrocarbon Receptor (Ahr) (AID 2282930); conditions: HepG2 AhR cis-factorial reporter transcription; actives raise or lower the signal
In short: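 HepG2, transient MRTU (cis) transfection, 24 h exposure. RNA → cDNA → PCR → 6-FAM primer extension → HpaI 2 h 37 C → CE. Fit: bidirectional, DMSO baseline.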

[3] = biological target: Hepatocyte nuclear factor 3-beta (Homo sapiens) (UniProt Q9Y261); assay: ATG_FoxA2_CIS: Attagene CIS-FACTORIAL HepG2 Assay for human Forkhead box A2 (FOXA2) (AID 2282942); conditions: HepG2 cis-reporter transcription factor activity, 24 h; actives raise or lower the signal
In short: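 Measured: reporter mRNA induction or loss in HepG2 transiently carrying multiple cis-regulated reporter units, 24 h after dosing. Quantified by RT-PCR plus capillary electrophoresis, normalised to DMSO.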

[4] = biological target: Paired box protein Pax-6 (Homo sapiens) (UniProt P26367); assay: ATG_Pax6_CIS: Attagene CIS-FACTORIAL HepG2 Assay for human Paired Box 6 (PAX6) (AID 2282956); conditions: HepG2 CIS-FACTORIAL PAX6 reporter transcription, RNA readout; actives raise or lower the signal
In short: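 HepG2 cells transiently transfected with multiplexed cis-promoter reporter units (endogenous TF activity) were dosed for 24 h. Reporter mRNA was quantified by RT-PCR, 6-FAM labeling, HpaI digestion and capillary electrophoresis; bidirectional fitting versus DMSO baseline.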

[5] = biological target: Transcription factor Sp1 (Homo sapiens) (UniProt P08047); assay: ATG_Sp1_CIS: Attagene CIS-FACTORIAL HepG2 Assay for human Specificity Protein 1 (Sp1) (AID 2282961); conditions: HepG2 Sp1 cis-reporter transcription, actives raise or lower the signal
In short: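 Endpoint reflects endogenous Sp1 transcriptional activity, not an exogenous fusion protein: HepG2 cells with transfected cis-regulated reporters, 24 h dosing, RT-PCR/capillary electrophoresis mRNA read-out, DMSO-normalised bidirectional fit.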

[6] = ATG_SREBP_CIS: Attagene CIS-FACTORIAL HepG2 Assay for human Sterol Regulatory Element Binding (SREBP) (AID 2282962); conditions: HepG2 Attagene cis-factorial SREBP reporter, mRNA; actives raise or lower the signal
In short: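 HepG2 cells transiently transfected with multiplexed cis-element reporter units report endogenous transcription factor activity. After 24 h of chemical exposure, reporter mRNA was quantified by RT-PCR, 6-FAM labelling, HpaI digestion and capillary electrophoresis; bidirectional fits used DMSO as baseline.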

[7] = biological target: Signal transducer and activator of transcription 3 (Homo sapiens) (UniProt P40763); assay: ATG_STAT3_CIS: Attagene CIS-FACTORIAL HepG2 Assay for human Signal Transducer and Activator of Transcription 3 (STAT3) (AID 2282963); conditions: HepG2, Attagene cis-factorial STAT3 reporter transcription; actives raise or lower the signal
In short: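 After a 24 h compound incubation, total RNA from MRTU-transfected HepG2 cells was converted to cDNA and reporter sequences PCR-amplified, labelled and profiled by capillary electrophoresis. Gain and loss of signal were referenced to DMSO.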

[8] = ATG_TA_CIS: Attagene CIS-FACTORIAL HepG2 Assay for human TA Basal Promoter (AID 2282964); conditions: HepG2 Attagene CIS-factorial TA basal promoter reporter; actives raise or lower the signal
In short: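 Background-control readout: TA basal promoter reporter mRNA, fitted in both directions relative to DMSO. Measured by RT-PCR and capillary electrophoresis 24 hours after treating HepG2 human liver cells transiently carrying multiplexed cis-regulated reporter constructs.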

[9] = ATG_TCF_b_cat_CIS: Attagene CIS-FACTORIAL HepG2 Assay for human T-Cell-Factor with beta-catenin (TCF/b-cat) (AID 2282965); conditions: HepG2 TCF/beta-catenin cis-reporter transcription, actives raise or lower the signal
In short: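 Measured: reporter mRNA in HepG2 transiently transfected with cis-promoter reporter units, 24 h after chemical addition. Fitting was bidirectional, DMSO as negative control.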

[10] = ATG_TAL_CIS: Attagene CIS-FACTORIAL HepG2 Assay for human TAL Basal Promoter (AID 2282966); conditions: HepG2 Attagene cis-factorial TAL promoter reporter; actives raise or lower the signal;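 further: background control endpoint measuring basal TAL promoter reporter mRNA not a specific factor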
In short: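 In this cell-based multiplex, HepG2 liver cells bearing cis-promoter reporter constructs are dosed for 24 hours. Total RNA is reverse-transcribed and amplified, labelled fragments are sized by capillary electrophoresis, and signal changes are fitted bidirectionally versus DMSO.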

[11] = ATG_TGFb_CIS: Attagene CIS-FACTORIAL HepG2 Assay for human Transforming Growth Factor (TGF) (AID 2282967); conditions: HepG2 Attagene CIS TGFb reporter, mRNA transcription; actives raise or lower the signal
In short: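 Endogenous TGFB1-linked transcription factor activity read as reporter mRNA via RT-PCR and capillary electrophoresis, 24 h after dosing transiently transfected HepG2 cells. Gain or loss of signal fitted relative to DMSO.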

[12] = ATG_VDRE_CIS: Attagene CIS-FACTORIAL HepG2 Assay for human Vitamin D Receptor Element (VDRE) (AID 2282968); conditions: HepG2 VDRE cis-reporter transcription, actives raise or lower the signal
In short: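 In transiently transfected HepG2 liver cells, gain or loss of reporter mRNA after 24 h exposure is scored relative to DMSO, using fluorescence detection by capillary electrophoresis of RT-PCR products.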

[13] = ATG_M_32_TRANS: Attagene TRANS-FACTORIAL HepG2 Assay for M32 Transcription Factor (Internal Marker) (AID 2282984; active means hit-call score of the fitted dose curve at least 0.9, where 1 is the maximum;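 further: transcript level of a background control reporter unit measured by RT-PCR and capillary electrophoresis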); conditions: HepG2 Attagene TRANS M32 internal marker reporter
In short: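 Using transiently transfected HepG2 cells exposed to test chemicals for 24 h, reporter transcripts are converted to labelled cDNA fragments and quantified by capillary electrophoresis. DMSO defines the activity baseline.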

[14] = biological target: Transcriptional activator Myb (Homo sapiens) (UniProt P10242); assay: ATG_Myb_CIS: Attagene CIS-FACTORIAL HepG2 Assay for human Myeloblastosis (Myb) Proto-Oncogene Transcription Factor (AID 2282986); conditions: HepG2 Attagene CIS-FACTORIAL Myb reporter transcription; actives raise or lower the signal
In short: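 In this HepG2 transient-transfection format, cis-regulated reporter mRNA is quantified 24 h post-dosing by RT-PCR with capillary electrophoresis, fitted bidirectionally to DMSO baseline.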

[15] = biological target: Nuclear respiratory factor 1 (Homo sapiens) (UniProt Q16656); assay: ATG_NRF1_CIS: Attagene CIS-FACTORIAL HepG2 Assay for human Nuclear Respiratory Factor 1 (NRF1) Orphan Gene (AID 2282987); conditions: HepG2 NRF1 cis-element reporter, Attagene multiplex; actives raise or lower the signal
In short: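 Using DMSO as baseline, gain- or loss-of-signal was fitted for reporter mRNA levels in HepG2 cells transiently transfected with cis-regulated reporter units. Samples were taken 24 h after dosing and read by RT-PCR with capillary electrophoresis.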

[16] = ATG_NFI_CIS: Attagene CIS-FACTORIAL HepG2 Assay for human Nuclear Factor I (NFI) (AID 2282989); conditions: HepG2 cis-regulatory reporter, NFI response element transcription; actives raise or lower the signal
In short: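 Reporter transcripts were measured by RT-PCR with fluorescent primer extension and capillary electrophoresis 24 h post-treatment. HepG2 cells carried transiently transfected cis-regulated reporter constructs reporting endogenous factor activity; gain or loss fitted against DMSO baseline.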

[17] = biological target: Myc proto-oncogene protein (Homo sapiens) (UniProt P01106); assay: ATG_Myc_CIS: Attagene CIS-FACTORIAL HepG2 Assay for human Myelocytomatosis (Myc) Proto-Oncogene Transcription Factor (AID 2282990); conditions: HepG2, Attagene cis-reporter transcription factor activity; actives raise or lower the signal
In short: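 Cells of the HepG2 human liver line bear multiple cis-driven reporter transcription units. Reporter mRNA after 24 h exposure is reverse-transcribed, amplified, labelled and resolved by capillary electrophoresis, with gain- or loss-of-signal fitting relative to DMSO.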

[18] = ATG_NF_kB_CIS: Attagene CIS-FACTORIAL HepG2 Assay for human Nuclear Factor Kappa B (NF-kB) (AID 2282991); conditions: HepG2 Attagene cis-factorial NF-kB reporter mRNA; actives raise or lower the signal
In short: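 Endpoint from a 52-component multiplexed HepG2 reporter panel: cis-regulated transcription units transiently transfected, 24 h dosing, reporter mRNA quantified by RT-PCR and capillary electrophoresis, scored as increase or decrease against DMSO.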

[19] = ATG_Oct_MLP_CIS: Attagene CIS-FACTORIAL HepG2 Assay for human Octamer-Binding Transcription Factor (Oct) (AID 2282993); conditions: HepG2 Attagene cis-factorial Oct reporter, mRNA; actives raise or lower the signal
In short: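 Readout is reporter transcript level from RT-PCR with fluorescent primer extension and capillary electrophoresis, fitted in both directions against DMSO. Transfected HepG2 reporter units report endogenous factor activity after 24 h dosing.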

[20] = biological target: X-box-binding protein 1 (Homo sapiens) (UniProt P17861); assay: ATG_Xbp1_CIS: Attagene CIS-FACTORIAL HepG2 Assay for human X-box Binding Protein 1 (XBP1) (AID 2282972); conditions: HepG2 XBP1 cis-element reporter, Attagene multiplex; actives raise or lower the signal
In short: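 HepG2 cells transiently transfected with cis-regulated multiple reporter transcription units; endogenous transcription factor activity measured 24 hours after chemical dosing. Reporter mRNA quantified by RT-PCR, 6-FAM primer extension, HpaI digestion and capillary electrophoresis; bidirectional fitting versus DMSO.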

Measured: AC50

Chain of Hepatocyte nuclear factor 3-beta (Homo sapiens) (Q9Y261 whole entry, looked up): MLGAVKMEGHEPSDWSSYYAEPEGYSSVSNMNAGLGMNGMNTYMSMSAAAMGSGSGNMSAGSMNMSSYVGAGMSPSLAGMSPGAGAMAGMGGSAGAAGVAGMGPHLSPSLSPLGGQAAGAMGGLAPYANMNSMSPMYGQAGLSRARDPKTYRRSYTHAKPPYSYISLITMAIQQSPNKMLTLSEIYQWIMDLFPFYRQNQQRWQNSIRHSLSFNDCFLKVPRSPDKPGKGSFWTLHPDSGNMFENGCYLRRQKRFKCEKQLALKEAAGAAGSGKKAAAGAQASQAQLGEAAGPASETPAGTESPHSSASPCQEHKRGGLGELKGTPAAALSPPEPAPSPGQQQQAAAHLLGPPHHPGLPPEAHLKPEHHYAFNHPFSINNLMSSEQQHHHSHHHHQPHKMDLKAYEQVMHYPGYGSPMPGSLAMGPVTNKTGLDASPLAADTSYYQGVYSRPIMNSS
Chain of X-box-binding protein 1 (Homo sapiens) (P17861 whole entry, looked up): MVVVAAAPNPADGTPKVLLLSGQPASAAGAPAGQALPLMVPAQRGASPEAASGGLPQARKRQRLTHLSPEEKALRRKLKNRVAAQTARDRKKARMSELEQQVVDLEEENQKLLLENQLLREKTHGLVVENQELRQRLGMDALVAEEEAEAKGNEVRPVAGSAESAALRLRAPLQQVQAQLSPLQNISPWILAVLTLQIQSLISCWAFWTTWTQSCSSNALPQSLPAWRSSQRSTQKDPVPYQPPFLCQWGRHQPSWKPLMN
Chain of Aryl hydrocarbon receptor (Homo sapiens) (P35869 whole entry, looked up): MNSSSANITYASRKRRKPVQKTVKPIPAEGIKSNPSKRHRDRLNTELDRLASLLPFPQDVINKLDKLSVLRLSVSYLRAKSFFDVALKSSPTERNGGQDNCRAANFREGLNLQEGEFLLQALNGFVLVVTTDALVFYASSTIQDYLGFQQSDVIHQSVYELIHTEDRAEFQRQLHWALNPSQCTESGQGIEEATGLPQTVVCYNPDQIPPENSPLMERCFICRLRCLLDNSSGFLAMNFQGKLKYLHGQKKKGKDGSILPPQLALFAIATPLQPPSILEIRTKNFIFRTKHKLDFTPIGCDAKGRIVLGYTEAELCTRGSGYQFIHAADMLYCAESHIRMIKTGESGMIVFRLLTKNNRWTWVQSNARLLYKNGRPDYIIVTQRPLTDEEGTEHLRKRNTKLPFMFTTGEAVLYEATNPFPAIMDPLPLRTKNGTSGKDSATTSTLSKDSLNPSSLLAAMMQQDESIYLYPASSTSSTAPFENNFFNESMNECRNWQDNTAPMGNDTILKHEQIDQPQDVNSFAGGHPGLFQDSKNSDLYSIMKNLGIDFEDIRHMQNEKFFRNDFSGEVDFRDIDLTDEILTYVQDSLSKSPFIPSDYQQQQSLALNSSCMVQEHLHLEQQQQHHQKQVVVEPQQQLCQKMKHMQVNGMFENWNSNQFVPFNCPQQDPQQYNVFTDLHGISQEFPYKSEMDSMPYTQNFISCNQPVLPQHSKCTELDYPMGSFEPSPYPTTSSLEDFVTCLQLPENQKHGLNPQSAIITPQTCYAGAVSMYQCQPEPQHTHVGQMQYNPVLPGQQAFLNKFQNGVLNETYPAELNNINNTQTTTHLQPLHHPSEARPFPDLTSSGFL
Chain of Myc proto-oncogene protein (Homo sapiens) (P01106 whole entry, looked up): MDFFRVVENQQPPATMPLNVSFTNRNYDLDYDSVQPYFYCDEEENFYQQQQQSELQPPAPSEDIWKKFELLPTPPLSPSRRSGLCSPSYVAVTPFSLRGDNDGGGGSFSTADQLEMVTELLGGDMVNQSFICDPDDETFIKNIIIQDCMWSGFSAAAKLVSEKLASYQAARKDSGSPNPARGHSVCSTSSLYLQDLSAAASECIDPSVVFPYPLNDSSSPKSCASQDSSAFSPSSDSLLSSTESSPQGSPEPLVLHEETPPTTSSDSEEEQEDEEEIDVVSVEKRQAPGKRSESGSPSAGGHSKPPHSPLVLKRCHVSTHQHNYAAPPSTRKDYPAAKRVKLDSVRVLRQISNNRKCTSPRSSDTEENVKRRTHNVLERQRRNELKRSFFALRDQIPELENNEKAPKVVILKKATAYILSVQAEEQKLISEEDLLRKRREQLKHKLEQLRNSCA
Chain of Signal transducer and activator of transcription 3 (Homo sapiens) (P40763 whole entry, looked up): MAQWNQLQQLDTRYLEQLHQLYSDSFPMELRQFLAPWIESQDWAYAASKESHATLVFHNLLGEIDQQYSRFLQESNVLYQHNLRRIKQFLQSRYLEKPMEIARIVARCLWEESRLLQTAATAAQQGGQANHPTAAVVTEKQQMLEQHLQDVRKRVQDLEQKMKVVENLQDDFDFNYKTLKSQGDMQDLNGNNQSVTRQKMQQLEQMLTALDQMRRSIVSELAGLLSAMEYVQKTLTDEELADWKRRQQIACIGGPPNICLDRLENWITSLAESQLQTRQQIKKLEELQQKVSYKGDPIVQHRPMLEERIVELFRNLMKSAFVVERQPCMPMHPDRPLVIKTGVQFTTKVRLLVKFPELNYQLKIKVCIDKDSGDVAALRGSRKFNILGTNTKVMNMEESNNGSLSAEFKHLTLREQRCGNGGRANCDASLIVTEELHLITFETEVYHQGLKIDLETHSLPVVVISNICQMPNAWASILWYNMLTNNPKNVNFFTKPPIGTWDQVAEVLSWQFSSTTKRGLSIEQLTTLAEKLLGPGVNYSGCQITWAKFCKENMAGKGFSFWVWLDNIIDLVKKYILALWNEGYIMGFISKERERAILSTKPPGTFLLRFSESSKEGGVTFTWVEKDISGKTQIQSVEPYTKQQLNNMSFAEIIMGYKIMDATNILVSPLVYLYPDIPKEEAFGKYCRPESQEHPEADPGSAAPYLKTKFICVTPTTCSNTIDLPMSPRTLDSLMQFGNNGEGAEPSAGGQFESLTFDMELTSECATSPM
Chain of Transcription factor Sp1 (Homo sapiens) (P08047 whole entry, looked up, the tested form may be a part): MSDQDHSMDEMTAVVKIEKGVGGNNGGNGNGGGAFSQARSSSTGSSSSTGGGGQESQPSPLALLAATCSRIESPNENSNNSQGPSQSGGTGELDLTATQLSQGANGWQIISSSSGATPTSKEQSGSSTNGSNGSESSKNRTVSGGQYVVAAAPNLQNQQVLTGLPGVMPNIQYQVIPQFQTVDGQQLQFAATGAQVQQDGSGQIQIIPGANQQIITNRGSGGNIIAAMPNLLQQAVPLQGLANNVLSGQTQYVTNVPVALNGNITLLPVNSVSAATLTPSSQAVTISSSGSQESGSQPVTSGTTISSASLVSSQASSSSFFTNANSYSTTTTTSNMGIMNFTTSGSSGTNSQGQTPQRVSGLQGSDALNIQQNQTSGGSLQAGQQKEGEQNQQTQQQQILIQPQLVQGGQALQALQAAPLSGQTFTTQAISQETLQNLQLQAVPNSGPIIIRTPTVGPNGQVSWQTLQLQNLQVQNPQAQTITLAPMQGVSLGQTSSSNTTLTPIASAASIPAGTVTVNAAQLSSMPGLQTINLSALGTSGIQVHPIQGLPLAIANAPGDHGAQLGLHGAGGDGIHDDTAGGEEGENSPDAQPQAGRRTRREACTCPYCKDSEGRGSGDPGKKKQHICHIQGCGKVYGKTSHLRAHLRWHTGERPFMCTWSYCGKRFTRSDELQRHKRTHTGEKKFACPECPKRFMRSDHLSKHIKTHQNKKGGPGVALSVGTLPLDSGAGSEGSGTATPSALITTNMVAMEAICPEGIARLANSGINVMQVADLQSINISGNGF
Chain of Nuclear respiratory factor 1 (Homo sapiens) (Q16656 whole entry, looked up): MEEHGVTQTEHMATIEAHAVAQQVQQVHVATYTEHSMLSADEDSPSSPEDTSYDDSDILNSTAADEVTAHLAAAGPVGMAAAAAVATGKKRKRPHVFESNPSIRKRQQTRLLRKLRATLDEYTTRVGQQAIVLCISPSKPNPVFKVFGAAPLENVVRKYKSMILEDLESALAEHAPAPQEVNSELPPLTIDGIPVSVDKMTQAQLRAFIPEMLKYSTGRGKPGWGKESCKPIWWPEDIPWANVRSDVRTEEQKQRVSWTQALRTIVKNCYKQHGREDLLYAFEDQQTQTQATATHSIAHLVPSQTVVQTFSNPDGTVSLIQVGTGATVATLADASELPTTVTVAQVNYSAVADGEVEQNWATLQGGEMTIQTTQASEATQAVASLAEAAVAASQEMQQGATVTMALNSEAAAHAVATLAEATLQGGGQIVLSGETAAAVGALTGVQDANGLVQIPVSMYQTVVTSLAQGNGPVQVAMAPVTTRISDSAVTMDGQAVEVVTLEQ
Chain of Paired box protein Pax-6 (Homo sapiens) (P26367 whole entry, looked up): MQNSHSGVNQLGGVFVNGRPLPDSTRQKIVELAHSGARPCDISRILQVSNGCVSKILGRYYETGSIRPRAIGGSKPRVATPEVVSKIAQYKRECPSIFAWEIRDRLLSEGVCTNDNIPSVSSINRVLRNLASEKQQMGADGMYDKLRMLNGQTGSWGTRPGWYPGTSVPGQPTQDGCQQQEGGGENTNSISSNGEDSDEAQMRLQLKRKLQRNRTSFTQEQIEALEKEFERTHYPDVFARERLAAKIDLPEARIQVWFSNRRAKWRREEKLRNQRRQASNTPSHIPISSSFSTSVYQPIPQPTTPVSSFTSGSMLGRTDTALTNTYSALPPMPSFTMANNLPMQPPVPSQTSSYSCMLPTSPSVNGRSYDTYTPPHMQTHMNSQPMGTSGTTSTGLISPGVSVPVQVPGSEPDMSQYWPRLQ

CCCCCCCCCCCC#N
inactive: [1] | [2] | [3] | [4] | [7] | [8] | [9] | [10] | [11] | [12] | [13] | [14] | [15] | [17]
active: [5] 76.4 µM | [6] 128 µM | [16] 169 µM | [18] 131 µM | [19] 141 µM

CC1(C)[C@H](C(=O)O[C@H](C#N)c2cccc(Oc3ccccc3)c2)[C@@H]1C=C(Br)Br
active: [11] 56.7 µM
inactive: [1] | [2] | [3] | [4] | [5] | [6] | [7] | [8] | [9] | [10] | [14] | [15] | [16] | [17] | [18] | [19]

CCC(C)c1cc(C(C)(C)C)cc(-n2nc3ccccc3n2)c1O (configuration not stated)
inactive: [1] | [2] | [4] | [5] | [6] | [7] | [8] | [9] | [10] | [11] | [12] | [13] | [14] | [15] | [16] | [17] | [18] | [19]

CNC(=O)Oc1cc(C)c(SC)c(C)c1
inactive: [1] | [2] | [5] | [6] | [8] | [9] | [10] | [11] | [14] | [15] | [16] | [17] | [18]
active: [12] 51.8 µM | [19] 68.7 µM

CCCCOP(=O)(O)OCCCC
inactive: [1] | [3] | [4] | [5] | [6] | [7] | [8] | [9] | [10] | [11] | [20] | [13] | [14] | [15] | [16] | [17] | [18] | [19]

O=P1(NCCCl)OCCCN1CCCl (configuration not stated)
inactive: [2] | [3] | [4] | [5] | [6] | [7] | [8] | [9] | [10] | [11] | [20] | [13] | [14] | [15] | [16] | [17] | [18] | [19]

CC(C)c1ccc(O)cc1
active: [9] 131 µM
inactive: [1] | [4] | [5] | [6] | [7] | [8] | [10] | [11] | [12] | [20] | [14] | [15] | [16] | [17] | [18] | [19]
